Only some compounds are listed: those with a hit (about 4.2% of all), similar ones and a draw of the others.
GAA850 FXN act – increases GAA850 frataxin promoter reporter activity | HEK293 lucGAA850 FXN promoter luciferase reporter, 24 h; percent of 10 µM SAHA response | AID 540364 | activation, % at 6 µM | 0.56% of 360,000 active;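 active = activation above the average of all compounds screened plus 3 SD, cutoff fixed separately per campaign, cut at about 7.5% in these data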;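 also: 0% = DMSO wells and 100% = 10 µM SAHA wells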
Wnt bcat act – activators of Wnt/beta-catenin signaling | 1.2% of 300,000 active | activation, % at 9.35 µM | Wnt/beta-catenin reporter cell assay, activator, plate reader; in the data active = activation above about 30%, passing the limit was not always enough; inconclusive = no clear call, values can overlap the other calls;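 also: 0% = neutral control wells and 100% = positive control wells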
AHR activator – human AHR activation; P35869; AHR-responsive luciferase reporter cells, luminescence; activation, % at 5 µM; 2.5% of 320,000 active; AID 2796; in the data active = activation above about 47%;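 also: 0% = vehicle wells and 100% = reference agonist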
esBAF inh – blocks esBAF chromatin remodeling in mouse ES cells; Bmi1-luciferase knock-in reporter, 24 h; 100% = twice the neutral-well signal; reporter increase, % at 12.5 µM; 2% of 350,000 active; AID 602393; in the data active = activation above about 40%; inconclusive = no clear call, values can overlap the other calls;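 also: 0% = median of the plate's neutral control wells and 100% = double that signal; a rise in the Bmi1 reporter signal indicates esBAF inhibition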
MITF act – increases MITF-driven TRPM1 promoter luciferase signal | SK-MEL-5 TRPM1-promoter luciferase, 24 h; % of positive control, neutral wells = 0 | activation, % at 12.5 µM | 0.75% of 300,000 active;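 active = mean activation of at least 80% with every replicate also reaching 80%; inconclusive = mean reaches 80% but some replicate falls short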;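 also: 0% = neutral control wells and 100% = parthenolide positive control wells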
Numbers without * were called inactive.

For CCC(=O)N1[C@@H](CO)[C@H](c2ccc(-c3ccccc3)cc2)[C@@H]1CNC(=O)COC the results were esBAF inh 1.
Screening Cc1ccc(CN2CCN(/N=C/c3cc(Br)ccc3F)CC2)cc1 returned GAA850 FXN act 1, Wnt bcat act 1, AHR activator -1 and esBAF inh -3.
C[C@H]1CN([C@@H](C)CO)C(=O)Cc2cc(NS(C)(=O)=O)ccc2O[C@@H]1CN(C)S(=O)(=O)c1ccccc1 was read as esBAF inh 3.
Screening CN1CCN(/N=C/c2c3ccccc3c(Cl)c3ccccc23)CC1 returned GAA850 FXN act 2, Wnt bcat act -3, AHR activator 57* and MITF act 14.
`CC1CCc2c(C(=O)NCc3ccco3)csc2C1` (stereo not drawn) gave GAA850 FXN act 4, Wnt bcat act 15, AHR activator -2 and MITF act 16.
Cc1cc(NC(=O)CSc2nc3c(cc2C#N)CCCC3)no1 was read as GAA850 FXN act 6, Wnt bcat act 41*, AHR activator 15 and MITF act 66.
Screening C[C@H](CO)N1C[C@H](C)[C@H](CN(C)S(=O)(=O)c2cccs2)Oc2c(NC(=O)c3nc4ccccc4s3)cccc2C1=O returned esBAF inh 2.
For Cc1cccc(NCC(=O)N/N=C\c2ccccn2)c1 the results were GAA850 FXN act 1, Wnt bcat act 0, AHR activator 38 and MITF act -13.
Nc1nn(-c2ccccc2)c(N)c1N=Nc1ccccc1 was read as GAA850 FXN act -2, Wnt bcat act 26, AHR activator 21 and MITF act 31.
For Cc1ccc(NC(=O)CCC(=O)c2cccs2)c(Br)c1 the results were GAA850 FXN act 2, Wnt bcat act 23, AHR activator -1 and MITF act 86*.
`Cc1csc2ncc(C(=O)NCc3ccccn3)c(=O)n12` gave GAA850 FXN act 0, Wnt bcat act -1, AHR activator 47*, esBAF inh -6 and MITF act 0.
For O=C(Nc1ccc(Cl)cc1C(=O)Nc1ccc(Br)cn1)c1ccco1 the results were GAA850 FXN act -2, AHR activator 61*, esBAF inh 6 and MITF act 16.
`S=C(N/N=C/c1ccccc1Cl)Nc1ccccc1` gave GAA850 FXN act 2, Wnt bcat act 5, AHR activator 62*, esBAF inh 37 and MITF act 26.
For O=[N+]([O-])c1cccc(-c2cn3ccccc3n2)c1 the results were GAA850 FXN act 6, Wnt bcat act 67*, AHR activator 3, esBAF inh 32 and MITF act 46.
COC(=O)c1ccc(Sc2nnnn2-c2ccccc2)c([N+](=O)[O-])c1 was read as GAA850 FXN act -9, Wnt bcat act -16, AHR activator 1, esBAF inh 46* and MITF act -52.
`O=C(CSc1nnc2ccccn12)c1ccc(Cl)cc1` gave GAA850 FXN act 2, Wnt bcat act 36*, AHR activator 0, esBAF inh 22 and MITF act 38.
Screening CS(=O)(=O)c1ccc2nc(NC(=O)CCC(=O)c3cccs3)sc2c1 returned GAA850 FXN act -1, AHR activator 52*, esBAF inh 3 and MITF act 12.
Screening CCOC(=O)c1sc(NC(=O)Nc2ccc(F)cc2)nc1C returned GAA850 FXN act 4, Wnt bcat act -2, AHR activator -4 and MITF act 103*.
CC(=O)NNC(=S)Nc1cc(S(=O)(=O)N(C)C)ccc1C was read as GAA850 FXN act 0, AHR activator -3, esBAF inh -4 and MITF act 1.
For COC(=O)c1[nH]c2cc(OC)c(OC)cc2c1NC(=O)c1cccc(OC)c1 the results were GAA850 FXN act 3, Wnt bcat act 0, AHR activator 62*, esBAF inh 12 and MITF act 36.
For O=C(c1cnccn1)N1CC[C@@H]2[C@@H](CO)Nc3ccc(C#Cc4cccnc4)cc3[C@@H]21 the results were esBAF inh -1.
Screening COc1ccc(NC(=O)C(=S)NC2CCCCC2)cc1 returned GAA850 FXN act 7, Wnt bcat act 39*, AHR activator 9, esBAF inh 36 and MITF act 69.
For CN(C)Cc1c(C(=O)Nc2ccccc2)[nH]c2ccccc12 the results were GAA850 FXN act 3, Wnt bcat act inconclusive, AHR activator 72*, esBAF inh 36 and MITF act -10.

Source: PubChem (several laboratories)
